# Records with an inconclusive call do not appear. The source made the active and inactive calls. Rule for the calls, unless noted: active = hit-call score of the fitted dose curve at least 0.9, where 1 is the maximum; inconclusive = response in the unintended direction; inactive = score below 0.9.
# What was measured:
# [1] = CCTE_Deisenroth_AIME_384WELL_CTox_Inactive: Cytotoxicity Assessment (CTOX) in CCTE's 384-well Estrogen Receptor Transactivation Assay without AIME metabolic competence (metabolism negative), Deisenroth Lab (AID 2284039);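 note: cell viability via live-cell protease substrate cleaved to fluorescent probe; cells exposed 24 h to medium preincubated 2 h with alginate-water beads without S9; loss of fluorescence signal means loss of viability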
# Outline: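 VM7Luc4E2 cells, metabolism-negative arm: test chemicals (0.002–200 uM, 10 points) pre-incubated 2 h with alginate-water microspheres, then medium transferred to cells for 24 h. Viability read as protease-substrate cleavage to fluorescent probe; loss-of-signal, bidirectional fitting.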
# [2] = target: Estrogen receptor (Homo sapiens) (UniProt P03372); test: CCTE_Deisenroth_AIME_384WELL_LUC_Active: CCTE's 384-well Estrogen Receptor Transactivation Assay with AIME metabolic competence (ERTA luciferase; metabolism positive), Deisenroth Lab (AID 2284030)
# Estrogen receptor (Homo sapiens), sequence (P03372 whole entry, looked up): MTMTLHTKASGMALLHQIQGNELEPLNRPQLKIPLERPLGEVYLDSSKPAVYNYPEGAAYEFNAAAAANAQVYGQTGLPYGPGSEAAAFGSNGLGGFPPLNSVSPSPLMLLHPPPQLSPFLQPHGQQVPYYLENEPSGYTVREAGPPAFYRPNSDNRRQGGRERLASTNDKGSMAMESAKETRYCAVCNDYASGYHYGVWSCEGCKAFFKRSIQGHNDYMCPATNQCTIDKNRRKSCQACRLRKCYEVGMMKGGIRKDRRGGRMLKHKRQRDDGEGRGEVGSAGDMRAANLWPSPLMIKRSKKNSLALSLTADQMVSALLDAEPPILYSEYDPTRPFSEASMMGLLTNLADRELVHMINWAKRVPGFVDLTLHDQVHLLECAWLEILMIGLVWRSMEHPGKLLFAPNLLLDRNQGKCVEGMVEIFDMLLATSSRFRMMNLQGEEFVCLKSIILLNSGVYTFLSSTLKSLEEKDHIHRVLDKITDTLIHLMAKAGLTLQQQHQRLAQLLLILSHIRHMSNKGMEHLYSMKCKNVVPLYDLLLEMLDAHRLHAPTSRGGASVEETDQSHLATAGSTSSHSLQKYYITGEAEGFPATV
# Outline: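 VM7Luc4E2 breast cells were given, for 24 hours, medium pre-incubated for 2 hours with parent chemical (0.002-200 uM, 10 concentrations) and alginate-encapsulated phenobarbital/beta-naphthoflavone-induced rat hepatic S9. Luciferase gain of signal was fitted against 17beta-estradiol; n=4 or more.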
# [3] = target: Estrogen receptor (Homo sapiens) (UniProt P03372); test: CCTE_Deisenroth_AIME_384WELL_LUC_Inactive: CCTE's 384-well Estrogen Receptor Transactivation Assay without AIME metabolic competence (ERTA luciferase; metabolism negative), Deisenroth Lab (AID 2284038);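 note: VM7Luc4E2 breast cells given medium preincubated 2 h with S9-free microspheres; hits raise estrogen receptor luciferase signal so potencies reflect agonists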
# Outline: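 Chemicals (10-point series, 0.002 - 200 uM) were incubated 2 hours with alginate-water microsphere lids lacking S9, then the conditioned medium was transferred to VM7Luc4E2 breast cells for 24 hour. Luciferase induction was read by bioluminescence, fitted upward relative to 17beta-estradiol.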
# [4] = target: Estrogen receptor (Homo sapiens) (UniProt P03372); test: CCTE_Deisenroth_AIME_384WELL_LUC_Shift: CCTE's 384-well Estrogen Receptor Transactivation Assay with AIME metabolic competence data shift (ERTA luciferase; difference in metabolism positive and negative), Deisenroth Lab (AID 2284041; active = hit-call score of the fitted dose curve at least 0.9, where 1 is the maximum; inactive = score below 0.9;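 note: shift is response with S9 minus without S9 so positive means metabolism raised ER signal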)
# Outline: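 Here, parent compounds undergo 2 h phase I metabolism by PB/BNF-induced rat S9 before 24 h transactivation in VM7Luc4E2 cells; the curve models S9-positive minus S9-negative response over a 10-point series.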
# [5] = CCTE_Shafer_MEA_acute_synchrony_index: CCTE's Neural Acute Assay for Synchrony, Shafer Lab (AID 2284027; active = hit-call score of the fitted dose curve at least 0.9, where 1 is the maximum; inactive = score below 0.9;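 note: network synchrony index of spontaneous spiking in primary rat cortical neurons on MEAs; fitted for loss of signal so actives lower synchrony relative to DMSO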)
# Outline: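 Spontaneous firing of mature rat cortical networks is captured extracellularly on microelectrode arrays at 37 C, with wells needing ≥10 active electrodes. Each compound (0.03-40 uM) is judged by the change in synchrony index from baseline over 40 min.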
# [6] = CCTE_Shafer_MEA_dev_firing_rate_mean: CCTE's Neural Network Formation Assay for Mean Firing Rate, Shafer Lab (AID 2284031; active = hit-call score of the fitted dose curve at least 0.9, where 1 is the maximum; inactive = score below 0.9;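 for AC50: curve fitted for loss of firing so AC50 reflects decreased mean firing rate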)
# Outline: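 Developing rat cortical networks on MEA plates undergo 12-day compound exposure. Firing frequency, averaged across active electrodes, is integrated as area under the curve over four recording days, referenced to DMSO.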
# [7] = CCTE_Shafer_MEA_dev_per_burst_spike_percent: CCTE's Neural Network Formation Assay for Percent of Spikes in a Burst, Shafer Lab (AID 2284032; active = hit-call score of the fitted dose curve at least 0.9, where 1 is the maximum; inactive = score below 0.9;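 for AC50: fitted as a decrease in burst spike percentage below DMSO baseline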)
# Outline: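 Rat primary cortical neurons on 16-electrode MEA wells, dosed from plating day 0 for 12 days with renewal on DIV 5 and 9; spikes-in-bursts percentage averaged over bursting electrodes, collapsed as AUC across days 5, 7, 9, 12; loss direction versus DMSO.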
# [8] = CCTE_Shafer_MEA_dev_active_electrodes_number: CCTE's Neural Network Formation Assay for Number of Active Electrodes, Shafer Lab (AID 2284040);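 for AC50: potency for loss of active electrodes versus DMSO so lower counts are hits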
# Outline: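 Rat cortical primary cultures, 1.5 x 10^5 cells/well, PEI-coated MEA, laminin drop. Continuous exposure DIV 0–12; full media/compound change DIV 5, 9. Readout: electrodes with mean firing ≥5 spikes/min; AUC across days; loss vs DMSO.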
# [9] = CCTE_Shafer_MEA_dev_burst_rate: CCTE's Neural Network Formation Assay for Burst Rate, Shafer Lab (AID 2284042; active = hit-call score of the fitted dose curve at least 0.9, where 1 is the maximum; inactive = score below 0.9;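 for AC50: potency for loss of burst rate below DMSO control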)
# Outline: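 Primary rat cortical neurons on PEI-coated 48-well MEA plates (laminin added with cells at plating) (16 electrodes/well), exposed from plating to day 12, dosing renewed at DIV 5 and 9. Burst rate averaged over active electrodes, recorded DIV 5, 7, 9, 12, summarized as AUC; loss versus DMSO.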
# [10] = CCTE_Shafer_MEA_dev_bursting_electrodes_number: CCTE's Neural Network Formation Assay for Number of Bursting Electrodes, Shafer Lab (AID 2284043);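 for AC50: potency is for loss of bursting electrodes relative to DMSO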
# Outline: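 Primary rat cortical neurons were cultured on PEI-coated 48-well MEA plates (16 electrodes/well) and exposed from plating through day 12, with compound renewed at feeds on DIV 5 and 9. Electrodes bursting ≥1 per 2 min were counted on DIV 5, 7, 9, 12; trapezoidal AUC taken.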
smiles,measurement,setting,value
CCCC1CCC(=O)O1 (configuration not stated),outcome,[1],inactive
NCCCCCCN,outcome,[1],inactive
NCCCN1CCOCC1,outcome,[2],inactive
same,outcome,[3],inactive
same,outcome,[1],inactive
same,outcome,[4],inactive
C=C[Si](OCC)(OCC)OCC,outcome,[5],inactive
CCCCCCCCC=O,outcome,[5],inactive
CCC(=O)OCc1ccccc1,outcome,[5],inactive
CCCCCCCCCCCCCOS(=O)(=O)O,AC50,[1],96300 nM (active)
CCCCCCCCCC=O,outcome,[2],inactive
same,outcome,[3],inactive
same,outcome,[4],inactive
OCCOCCOCCOCCO,AC50,[2],0.342 nM (active)
same,AC50,[3],1.71 nM (active)
same,outcome,[1],inactive
same,outcome,[4],inactive
C=CCOC(=O)CCC1CCCCC1,outcome,[5],inactive
CC(C)(COC(=O)c1ccccc1)COC(=O)c1ccccc1,outcome,[5],inactive
NCCNCCN,outcome,[5],inactive
c1ccc2c(c1)c1cccc3ccc4cccc2c4c31,outcome,[6],inactive
same,outcome,[7],inactive
same,AC50,[8],3190 nM (active)
same,outcome,[9],inactive
same,AC50,[10],3330 nM (active)
CN(C)CCCN,outcome,[2],inactive
same,outcome,[3],inactive
same,outcome,[1],inactive
same,outcome,[4],inactive
O=C[C@@H](O)[C@H](O)[C@H](O)CO,outcome,[1],inactive
CCCCC(CC)COC(=O)/C=C\C(=O)OCC(CC)CCCC (configuration not stated),outcome,[1],inactive
NC(=O)NC1NC(=O)NC1=O (configuration not stated),outcome,[1],inactive
COc1cc(C=O)ccc1OC(=O)C(C)C,outcome,[5],inactive
CC(=O)OCCOC(C)=O,outcome,[2],inactive
same,outcome,[3],inactive
same,outcome,[1],inactive
same,outcome,[4],inactive
O=C(O)c1ccc(C(=O)O)cc1,outcome,[1],inactive
C[C@H]1C[C@@H]2[C@H]([C@@H](O)C[C@@]3(C)[C@H]2CC[C@]3(O)C(=O)CO)[C@@]2(C)C=CC(=O)C=C12,outcome,[5],inactive
O=C1C(c2[nH]c3ccc(S(=O)(=O)O)cc3c2O)=Nc2ccc(S(=O)(=O)O)cc21,outcome,[1],inactive
CC[Si](OC(C)=O)(OC(C)=O)OC(C)=O,outcome,[5],inactive
CC(C)=CCCC(C)CC=O (configuration not stated),outcome,[1],inactive
CC1(C)[C@@H]2CC[C@@]1(C)[C@H](O)C2,outcome,[1],inactive
O=C(O)c1ccc([N+](=O)[O-])cc1,outcome,[1],inactive
CC(=O)OCCC(C)CC(C)(C)C (configuration not stated),outcome,[5],inactive
CCC(=O)/C=C/C1C(C)=CCCC1(C)C (configuration not stated),outcome,[1],inactive
OC1OC[C@@H](O)[C@H](O)[C@H]1O (some centres not stated),outcome,[5],inactive
CC(=O)[C@H]1CC[C@H]2[C@@H]3CC=C4C[C@@H](O)CC[C@]4(C)[C@H]3CC[C@]12C,AC50,[5],4.09 nM (active)
Nc1cc([N+](=O)[O-])ccc1O,AC50,[5],22600 nM (active)
OC[C@H]1O[C@H](O[C@]2(CCl)O[C@H](CCl)[C@@H](O)[C@@H]2O)[C@H](O)[C@@H](O)[C@H]1Cl,outcome,[5],inactive
Cc1cc(C2(c3cc(C)c(O)cc3C)OS(=O)(=O)c3ccccc32)c(C)cc1O,outcome,[5],inactive
N#Cc1ccc(CC(=NNC(=O)Nc2ccc(OC(F)(F)F)cc2)c2cccc(C(F)(F)F)c2)cc1,AC50,[6],363 nM (active)
same,AC50,[7],301 nM (active)
same,AC50,[8],692 nM (active)
same,AC50,[9],240 nM (active)
same,AC50,[10],297 nM (active)
CCCCCCCCCCCCCC(=O)O,outcome,[2],inactive
same,outcome,[3],inactive
same,outcome,[1],inactive
same,outcome,[4],inactive
CC1(C)C(=O)N(Br)C(=O)N1Cl,outcome,[1],inactive
CN(C)C(=N)N=C(N)N,outcome,[5],inactive
same,outcome,[6],inactive
same,outcome,[7],inactive
same,outcome,[8],inactive
same,outcome,[9],inactive
same,outcome,[10],inactive
